Source: PubChem BioAssay
Sampled rows, rich in hits. Any-hit rate of the full collection: about 9.2%.
ELG1 DNA repair: qHTS screen for small molecules that inhibit ELG1-dependent DNA repair in human embryonic kidney (HEK293T) cells expressing luciferase-tagged ELG1 | HEK293T ELG1-luciferase reporter, luminescence, 16 h; DNA damage induced by 5-fluorouridine | 330,000 tested, 2.3% active | AID 504467, 2011 | Potency, µM (titrated, usually from 46.1 µM), actives largely listed as inhibitors; further: nearly all actives have a fitted effect of over 55% in size
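DMSO vehicle served as the neutral condition. Each well held 2,000 cells given 5-fluorouridine plus compound; after 16 hr at 37 °C/5% CO2, ONE-Glo was added and luciferase measured 30 min later.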
SMN2 splice enh: qHTS Assay for Enhancers of SMN2 Splice Variant Expression | HEK293 SMN2-luciferase splicing reporter, luminescence, 30-36 h | AID 1458, 2008 | 210,000 tested, 2.8% active | Potency, µM (series often up to 46.1 µM), hits mostly activators; further: nearly all actives have a fitted effect of over 55% in size
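HEK293 cells carry an SMN2 minigene-luciferase reporter in which exon 7 inclusion puts luciferase in frame. Cells were seeded at 2000 cells/well, attached for 10-12 hours, then exposed to compounds for 30-36 hours at 37C before ONE-Glo luminescence.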
Rab9 prom act: qHTS Assay for Rab9 Promoter Activators; Huh7 Rab9 promoter-luciferase reporter, luminescence, 24 h; Potency, µM (doses to about 9.22 µM), most hits filed as activators; 320,000 tested, 2.8% active; AID 485297, 2010; further: nearly all actives have a fitted effect of over 60% in size
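Luminescence from Amplite-detected luciferase (10 minutes, ambient) reports Rab9 promoter activation. Before that, stable Rab9-luciferase Huh7 cells (1500/well, reduced-serum OP-MEM I plus 10% FBS) were exposed to compound for 24 hours at 37C.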
FLuc counter: qHTS profiling assay for firefly luciferase inhibitor/activator using purifed enzyme and Km concentrations of substrates (counterscreen for miR-21 project); Luciferin 4-monooxygenase (Photinus pyralis), P08659; purified FLuc, Km substrates, luminescence inhibition; Potency, µM (top dose mostly 57.5 µM), actives largely listed as inhibitors; 360,000 tested, 6.9% active; AID 588342, 2011; further: nearly all actives have a fitted effect of over 55% in size
Target sequence (P08659 whole entry, looked up): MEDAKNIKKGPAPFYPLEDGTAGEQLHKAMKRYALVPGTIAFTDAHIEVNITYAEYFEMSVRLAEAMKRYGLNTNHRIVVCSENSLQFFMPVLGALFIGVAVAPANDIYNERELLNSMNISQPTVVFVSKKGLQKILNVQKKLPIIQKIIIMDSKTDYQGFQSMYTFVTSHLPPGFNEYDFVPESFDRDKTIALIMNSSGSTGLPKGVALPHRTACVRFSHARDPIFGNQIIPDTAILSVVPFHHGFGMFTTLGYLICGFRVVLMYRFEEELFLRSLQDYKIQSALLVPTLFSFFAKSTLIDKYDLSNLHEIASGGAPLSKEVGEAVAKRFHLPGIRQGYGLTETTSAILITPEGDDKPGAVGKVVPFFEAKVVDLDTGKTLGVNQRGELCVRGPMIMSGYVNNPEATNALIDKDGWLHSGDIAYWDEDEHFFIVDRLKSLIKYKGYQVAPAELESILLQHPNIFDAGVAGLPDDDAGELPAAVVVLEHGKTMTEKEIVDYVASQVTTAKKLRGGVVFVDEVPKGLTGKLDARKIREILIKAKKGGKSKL
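Biochemical qHTS of compounds, final roughly 60 µM downward over six points, against 10 nM purified firefly luciferase using Km concentrations of substrates (10 uM D-luciferin, 10 uM ATP) in Tris acetate pH 7.5 buffer; luminescence output.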
NPC1 promoter act: qHTS Assay for NPC1 Promoter Activators; 320,000 tested, 2.4% active; Huh7 NPC1 promoter luciferase reporter, 24 h; Potency, µM (highest dose often 9.22 µM), actives largely listed as activators; AID 485313, 2010; further: nearly all actives have a fitted effect of over 60% in size
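Cells: Huh7 expressing luciferase under the NPC1 promoter, 1500/well. Seeded 2 h, compound added, incubated 24 h at 37 °C. Luciferase reagent, 10 min ambient, then luminescence.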
ELG1 genotox: qHTS screen for small molecules that induce genotoxicity in human embryonic kidney (HEK293T) cells expressing luciferase-tagged ELG1 | HEK293T ELG1-luciferase reporter, luminescence, 16 h | Potency, µM (top dose mostly 46 µM), actives largely listed as activators | 330,000 tested, 1.3% active; further: nearly all actives have a fitted effect of over 60% in size
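Reporter readout depends on ELG1 protein level, which increases with genetic stress. After 16 hr compound exposure at 37 °C, luciferase activity was quantified using ONE-Glo.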
Each line names hits and unclear results; the compound was inactive in the other large screens. The call rests on the fitted dose curve; in most records, active means well fitted curve in the direction sought with a large enough effect; inconclusive means small, poorly fitted or top-dose-only effect, or another doubt; inactive means no such curve, though single readings can be large; an effect the other way counts as inactive or inconclusive.

Cc1ccccc1SCCNC(=O)c1ccccc1Br	ELG1 DNA repair inconclusive, Rab9 prom act inconclusive, FLuc counter 24µM
CCN=C1S/C(=C\c2ccc(OC)c(OCC)c2)C(=O)N1CC	none
Oc1ccc(-c2nc3ccccc3s2)c(O)c1	ELG1 DNA repair inconclusive, Rab9 prom act 4µM, FLuc counter 6µM, NPC1 promoter act 2.8µM, ELG1 genotox inconclusive (no result: SMN2 splice enh)
O=C(CSc1nc(-c2ccc(Cl)cc2)cs1)Nc1cccc([N+](=O)[O-])c1	FLuc counter 9.5µM
O=C(CCn1c(=S)[nH]c2cc3c(cc2c1=O)OCO3)NCc1ccccc1Cl	ELG1 genotox inconclusive (no result: SMN2 splice enh)
CC(=O)N(CCC(c1ccco1)C(C)C)Cc1ccc(OC(C)C)cc1 (stereo not drawn)	none (no result: SMN2 splice enh)
CC(=O)C1=NN(c2ccccc2)C(c2ccc3c(c2)OCO3)N1c1ccccc1 (stereo not drawn)	ELG1 DNA repair inconclusive
O=C(O)c1ccc(CSc2nnc(-c3ccc(Cl)cc3)o2)cc1	FLuc counter 17µM (no result: SMN2 splice enh)
CCOC(=O)c1cc(-c2ccc(F)cc2)n(CCC(=O)Nc2nc3ccc(OC)cc3s2)c1C	none (no result: ELG1 DNA repair, SMN2 splice enh, Rab9 prom act, NPC1 promoter act, ELG1 genotox)
O=C(c1cccc(-c2nnc(-c3ccccc3)o2)c1)N1CCCCCC1	SMN2 splice enh inconclusive, Rab9 prom act inconclusive, FLuc counter 17µM, NPC1 promoter act inconclusive, ELG1 genotox inconclusive
O=C(N/N=C/c1cccnc1)c1ccc(O)cc1	FLuc counter inconclusive (no result: SMN2 splice enh)
OCc1cn(-c2ccccc2)nc1-c1ccc2c(c1)OCCO2	ELG1 DNA repair inconclusive, Rab9 prom act inconclusive, FLuc counter 21µM, NPC1 promoter act inconclusive
O=C(NC12CC3CC(CC(C3)C1)C2)c1ccc(-c2cccc(Cl)c2)o1	ELG1 DNA repair inconclusive, Rab9 prom act 0.89µM, FLuc counter 2.4µM, NPC1 promoter act 2.8µM, ELG1 genotox inconclusive
COc1ccc(OCC(=O)Nc2nc3ccc(NC(C)=O)cc3s2)cc1	ELG1 DNA repair inconclusive
Cc1cccc(N=Nc2c(N)n[nH]c2N)c1	ELG1 DNA repair inconclusive, FLuc counter inconclusive (no result: SMN2 splice enh)
CCNC(=S)Nc1ccc(OCc2nc3ccccc3s2)cc1	ELG1 DNA repair inconclusive, Rab9 prom act 3.98µM, FLuc counter 12µM, NPC1 promoter act 3.55µM, ELG1 genotox inconclusive (no result: SMN2 splice enh)
c1ccc(-c2cc3ccccc3[nH]2)cc1	ELG1 DNA repair inconclusive, Rab9 prom act inconclusive, FLuc counter 19µM, NPC1 promoter act inconclusive, ELG1 genotox inconclusive (no result: SMN2 splice enh)
CCOCCn1c(=NC(=O)CSCC(=O)Nc2cc(C)on2)sc2cc(OC)ccc21	ELG1 DNA repair 15µM (no result: SMN2 splice enh)
Cc1nccn1CCCN1C(=O)CNC1=S	none
Nc1cccc(-c2cnc3ccccc3n2)c1	ELG1 DNA repair inconclusive, Rab9 prom act inconclusive, FLuc counter 7.57µM, NPC1 promoter act 2.51µM, ELG1 genotox 9.2µM (no result: SMN2 splice enh)
Cc1cc2ccccc2n1CCNC(=O)c1cc(C(F)(F)F)cc(C(F)(F)F)c1	none (no result: ELG1 DNA repair, Rab9 prom act, NPC1 promoter act, ELG1 genotox)
Cc1ccc(/C(O)=C2/C(=O)C(=O)N(Cc3ccco3)C2c2cccs2)cc1 (stereo not drawn)	FLuc counter 24µM
Cc1ccc(NC(=O)Cc2nnc(SCC(=O)Nc3ccccc3)n2C)cc1	FLuc counter 19µM
O=C(O)CCCC(=O)Nc1cccc(C(=O)Nc2ccccc2C(=O)O)c1	FLuc counter inconclusive (no result: SMN2 splice enh)
O=C(/C=C/c1ccc(Cl)cc1Cl)NC(=S)Nc1ccc(CN2CCOCC2)cc1	none
Oc1ccccc1C1CC(c2cccs2)=NC(c2ccc(Cl)cc2)N1 (stereo not drawn)	Rab9 prom act inconclusive, FLuc counter inconclusive (no result: SMN2 splice enh)
COc1ccc(NC(=O)Nc2ccc3c(c2)CCC3)c(OC)c1	none
CN(C)C(=O)N1CCC(C(=O)N2CCCC(C(=O)c3ccc(C(C)(C)C)cc3)C2)CC1 (stereo not drawn)	ELG1 DNA repair 14.6µM (no result: SMN2 splice enh)
Cc1ccc2nc(-c3ccc(O)c(O)c3)cn2c1	ELG1 DNA repair inconclusive, FLuc counter 3.38µM, NPC1 promoter act inconclusive, ELG1 genotox inconclusive (no result: SMN2 splice enh)
O=C(c1cc2c(s1)CCCC2)N1CCN(Cc2ccc3c(c2)OCO3)CC1	ELG1 DNA repair inconclusive
